From PubChem BioAssay (EPA / NIEHS)
Results filed as inconclusive are left out. More than one record can exist for a structure, and the calls need not agree. The source made the active and inactive calls. Rule for the calls, unless noted: active = hit-call score of the fitted dose curve at least 0.9, where 1 is the maximum; inactive = score below 0.9.

Key:
[1] = APR_HepG2_CellCycleArrest_1hr: Apredica 1-hour HepG2 Assay for Cell Cycle Arrest (AID 2282666); details: high-content imaging, actives raise or lower the signal
How it was run: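 Cell cycle arrest scored from nuclear DNA content (Hoechst 33342) using high-content imaging of fixed HepG2 cells after 1 h treatment across 0.39–200 uM, in duplicate. Gain or loss fitted relative to 0.5% DMSO.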

[2] = ACEA_ER_80hr: ACEA Biosciences xCELLigence Real-Time Cell Analysis on Estrogen Receptor Agonism for Proliferation (AID 2282667; active = hit-call score of the fitted dose curve at least 0.9, where 1 is the maximum); details: T47D proliferation, impedance (xCELLigence), 80 h
How it was run: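 T-47D cells monitored by electrical impedance (xCELLigence) with compound present throughout; 80 h timepoint, positive-direction fitting versus DMSO. Eight-point 1:4 dilutions from 100 uM final, duplicate plates.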

[3] = APR_HepG2_CellLoss_1hr: Apredica 1-hour HepG2 Assay for Cell Loss (AID 2282668); details: high-content imaging;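 note: curves fitted both ways against DMSO so gain or loss of cells counts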
How it was run: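 Cell number comes from high-content imaging of Hoechst-labelled nuclei in fixed HepG2 cells. Cells were exposed for 1 h to ten concentrations from 0.39 to 200 uM in 0.5% DMSO. Gain or loss was fitted against DMSO controls.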

[4] = APR_HepG2_MicrotubuleCSK_1hr: Apredica 1-hour HepG2 Assay for Microtubule CSK Stabilty (AID 2282669); details: HepG2 microtubule cytoskeleton imaging, actives raise or lower the signal
How it was run: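 Alpha-tubulin immunofluorescence, imaged by automated high-content microscopy with Hoechst nuclear segmentation, measured cytoskeletal change after 1 h dosing of HepG2 at 0.39–200 uM in 0.5% DMSO. Activity fitted in both directions relative to DMSO.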

[5] = APR_HepG2_NuclearSize_1hr: Apredica 1-hour HepG2 Assay for Nuclear Size (AID 2282670); details: high-content imaging, actives raise or lower the signal
How it was run: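 Nuclear size measured by high-content imaging of Hoechst 33342 nuclear stain after formaldehyde fixation; human HepG2 line exposed 1 hr to compounds at 0.39–200 uM in 0.5% DMSO, with bidirectional curve fitting relative to DMSO.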

[6] = APR_HepG2_p53Act_1hr: Apredica 1-hour HepG2 Assay for p53 Activation (AID 2282671); details: high-content imaging, actives raise or lower the signal
How it was run: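 After 1 h exposure (0.39–200 uM, 0.5% DMSO final, duplicates), fixed HepG2 cells were labelled with anti-p53 antibody plus Hoechst nuclear stain. Fluorescence quantified by automated 20x imaging; changes fitted in both directions against DMSO.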

[7] = APR_HepG2_P-H2AX_1hr: Apredica 1-hour HepG2 Assay for H2AX Phosphorylation (AID 2282673); details: high-content imaging, actives raise or lower the signal
How it was run: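 Phospho-H2A.x immunofluorescence (1:200, FITC secondary) plus Hoechst nuclear stain, quantified by high-content imaging in HepG2 after 1 hr compound exposure. Ten concentrations, 0.39 to 200 uM, in duplicate with 0.5% DMSO; fit both directions against DMSO.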

[8] = APR_HepG2_MitoMembPot_1hr: Apredica 1-hour HepG2 Assay for Mitochondrial Membrane Potential (AID 2282675); details: imaging, actives raise or lower the signal
How it was run: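 Mitochondrial membrane potential read as MitoTracker Red CMXRos intensity by automated imaging of fixed HepG2 cells. Dye at 250 nM for 30 min pre-fixation; compounds 0.39 to 200 uM for 1 hour, duplicate wells, 0.5% DMSO.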

[9] = APR_HepG2_MitoMass_1hr: Apredica 1-hour HepG2 Assay for Mitochondrial Mass (AID 2282674); details: high-content imaging, actives raise or lower the signal
How it was run: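 Mitochondrial mass is taken from MitoTracker Red CMXRos (250 nM, 30 min, pre-fixation) fluorescence imaged at 20x in HepG2 cells. Exposure lasted 1 hr across ten concentrations, 0.39 to 200 uM, 0.5% DMSO; DMSO baseline, bidirectional fitting.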

[10] = APR_HepG2_MitoticArrest_1hr: Apredica 1-hour HepG2 Assay for Mitotic Arrest (AID 2282672); details: high-content imaging, actives raise or lower the signal
How it was run: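 Ten-point concentration series (0.39 to 200 uM, duplicates, 0.5% v/v DMSO) applied to human HepG2 liver cells for 1 hr. High-content imaging of phospho-histone H3 and Hoechst-stained nuclei after fixation and permeabilization; DMSO-normalised bidirectional fit.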

Measured: AC50

COP(N)(=O)SC (stereo unspecified)
not listed: [9] | [10]
inactive: all other assays above

CC(C)(C)c1ccc(CSc2cnn(C(C)(C)C)c(=O)c2Cl)cc1
active: [2] 4.06 nM
not listed: [10]
inactive: all other assays above

Fc1ccc(Oc2ccnc3cc(Cl)cc(Cl)c23)cc1
not listed: [4] | [10]
inactive: all other assays above

O=C(Nc1ccccc1)Nc1ccnc(Cl)c1
active: [8] 99.5 µM
not listed: [4]
inactive: all other assays above

Cc1ccc(-c2c(Cl)nc(C#N)n2S(=O)(=O)N(C)C)cc1
active: [2] 10500 nM | [8] 100 µM
inactive: all other assays above

COP(=S)(OC)Oc1nc(Cl)c(Cl)cc1Cl
not listed: [4] | [9]
inactive: all other assays above

CC(C)Oc1cc(-n2nc(C(C)(C)C)oc2=O)c(Cl)cc1Cl
not listed: [9]
inactive: all other assays above

CCOc1cc(Oc2ccc(C(F)(F)F)cc2Cl)ccc1[N+](=O)[O-]
not listed: [9] | [10]
inactive: all other assays above

CCc1nn(C)c(C(=O)NCc2ccc(C(C)(C)C)cc2)c1Cl
active: [2] 18.3 nM
not listed: [4] | [10]
inactive: all other assays above

CCNc1nc(Cl)nc(NC(C)C)n1
not listed: [10]
inactive: all other assays above

CCOC(=O)C(Cl)Cc1cc(-n2nc(C)n(C(F)F)c2=O)c(F)cc1Cl (stereo unspecified)
not listed: [4] | [10]
inactive: all other assays above

CS/C(C)=N/OC(=O)N(C)SN(C)C(=O)O/N=C(\C)SC
active: [2] 164 nM | [3] 45.7 µM
not listed: [9] | [10]
inactive: all other assays above

CC1COC(Cn2cncn2)(c2ccc(Oc3ccc(Cl)cc3)cc2Cl)O1 (stereo unspecified)
not listed: [4] | [9]
inactive: all other assays above

CCCCNC(=O)n1c(NC(=O)OC)nc2ccccc21
not listed: [4] | [9]
inactive: all other assays above

CNC(=O)ON=CC(C)(C)SC
not listed: [9] | [10]
inactive: all other assays above

C=CC1(C)OC(=O)N(c2cc(Cl)cc(Cl)c2)C1=O (stereo unspecified)
not listed: [9] | [10]
inactive: all other assays above

Oc1ccccc1-c1ccccc1
not listed: [4] | [9]
inactive: all other assays above

C=CCC1=C(C)C(OC(=O)C2C(C=C(C)C)C2(C)C)CC1=O (stereo unspecified)
active: [8] 100 µM
not listed: [4] | [9]
inactive: all other assays above

COc1nc(NC(C)C)nc(NC(C)C)n1
not listed: [9]
inactive: all other assays above

CC(C)C1(C)N=C(c2nc3ccccc3cc2C(=O)O)NC1=O (stereo unspecified)
not listed: [4] | [9]
inactive: all other assays above

CNC(=S)S
not listed: [10]
inactive: all other assays above

OC(c1ccc(Cl)cc1)(c1cncnc1)c1ccccc1Cl (stereo unspecified)
not listed: [4] | [9]
inactive: all other assays above

CC1=C(C(=O)Nc2ccccc2)SCCO1
not listed: [4] | [10]
inactive: all other assays above

CO/C=C(/C(=O)OC)c1ccccc1Oc1cc(Oc2ccccc2C#N)ncn1
inactive: [1] | [2] | [3] | [5] | [6] | [7] | [9] | [8]
active: [2] 11.1 µM [middle of 5 runs]
